# AMA1-RON2 inh – AMA1-RON2 (P. falciparum) interaction inhibition. AlphaScreen AMA1-biotinylated RON2 peptide binding. Potency, µM (top dose mostly 58.2 µM), most hits filed as inhibitors. 0.2% of 360,000 active; also: nearly all actives have a fitted effect of over 45% in size
#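 AMA1 (3D7) with his tag at 25 nM final met compounds first, then biotinylated RON2 peptide at 25 nM; detection used donor plus acceptor beads, 10 µg/mL apiece, read by AlphaScreen after 30 min at room temperature.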
# Pf growth 96h – inhibits malaria parasite growth, 96 h. P. falciparum luciferase reporter growth, 96 h. Potency, µM (top dose mostly 28.7 µM), usual class: inhibitors. 6.9% of 320,000 active
#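 Compounds incubated with erythrocytes infected by luciferase-expressing P. falciparum (2% hematocrit, 0.05% parasitemia final) for 96 hours, 37 C in 5% CO2. Growth inhibition scored as decreased luciferase luminescence.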
# SARS PLP yeast – SARS-CoV PLP inhibition in yeast. S. cerevisiae expressing SARS-CoV PLpro, growth rescue. Potency, µM (series often up to 32.9 µM), hits mostly activators. 0.19% of 330,000 active; calls by dose curve; also: nearly all actives have a fitted effect of over 55% in size
# Pf growth 48h – P. falciparum growth inhibition at 48 hours (one generation). P. falciparum luciferase growth in erythrocytes, 48 h. 5.9% of 310,000 active. Potency, µM (series often up to 28.7 µM), hits mostly inhibitors
#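 Parasite viability was followed by luminescence of a genomically integrated firefly luciferase. Cultures held 0.1% parasitemia at 2% hematocrit (final), incubated under 5% CO2 at 37 C.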
# Hits are given with their value; 0 = inactive; ? = inconclusive; - = no result shown; [ ] = dose if it differs, or a comment. Most compounds without a hit are left out; they make up all but 9.4% or so of the library. Unless noted, calls follow the shape of the dose curve; as a rule, active = well fitted curve in the direction sought with a large enough effect; inconclusive = small, poorly fitted or top-dose-only effect, or another doubt; inactive = no such curve, though single readings can be large; an effect the other way counts as inactive or inconclusive.
SMILES,AMA1-RON2 inh,Pf growth 96h,SARS PLP yeast,Pf growth 48h
Cc1c(-c2nnc(-c3ccc(C(F)(F)F)cc3)o2)cnn1-c1ccccc1,0,0,0,-
Cn1nc(C(F)(F)F)c(-c2cccc(C(F)(F)F)c2)c1NC(=O)Nc1ccc(F)cc1,0,1.3µM,0,0.93µM
Cc1nn(C)c(C)c1S(=O)(=O)N(CC(=O)Nc1nccs1)c1ccc(C(C)C)cc1,0,?,0,0
CCOc1ccc(CCNC(=O)CCNC(=O)c2ccccc2Cl)cc1OCC,0,?,0,11.7µM
O=C(c1ccccc1)N1CCN(C(=O)c2ccccc2)C1c1ccccc1,0,0,0,-
Oc1c(Br)cc(Br)cc1/C=N/N1CCN(Cc2ccccc2)CC1,0[2.32 µM],0,0,0
C=CCn1c(SCC(=O)c2ccc(CNC(C)=O)o2)nc2ccccc2c1=O,0,14.7µM,0,-
CCOC(=O)C1=C(COC(=O)CCc2ccccc2)NC(=O)NC1C (configuration not stated),0,0,0,0
COc1cc(OC)c(N(C)S(=O)(=O)c2cccc(C(=O)NCc3cccs3)c2)cc1Cl,0,-,-,-
CCOc1ccc(C(=O)C(CN2CCOCC2)c2ccccc2)cc1 (configuration not stated),0,?,0,?
CC1(C)CC(=O)C(C=Nc2ccc3c(c2)OCO3)=C(O)C1,0,-,0,0
CCCCNC(=O)CN(c1ccc(Cl)c(Cl)c1)S(C)(=O)=O,0[2.32 µM],?,0,0
CCOC(=O)c1cc(-c2ccccc2)nc2nc(N(CC)CC)sc12,0,11.7µM,0,9.28µM
CN(CC(=O)Nc1ccccc1C(F)(F)F)C(=O)CCc1nc2ccccc2c(=O)[nH]1,0,0,-,0
O=C1[C@H]2[C@@H](c3ccc(F)cc3)N3C(=O)N(c4cccc(Br)c4)C(=O)[C@@]3(Cc3ccccc3)[C@H]2C(=O)N1C1CCCCC1,0,?,0,4.1µM
COc1ccc2cc(C(c3nnnn3Cc3ccc(F)cc3)N3CCCCCC3)c(=O)[nH]c2c1 (configuration not stated),0,-,0,11.7µM
Cc1ccc(-n2nc3c(=O)n(CCCC(=O)NCc4ccc(F)cc4)nc(C)c3c2C)cc1,0,0,0,8.28µM
Cc1ccc(N(C(=O)CNC(=O)c2ccco2)C(C(=O)NC2CCCC2)c2cccnc2)cc1 (configuration not stated),0,0,0,0
CN(CC(=O)Nc1ccccc1Cl)C(=O)COC(=O)c1cc(S(=O)(=O)N(C)C)ccc1N1CCCC1,0,0,0,0
O=[N+]([O-])c1cc([N+](=O)[O-])c(Oc2cccc3c2CCCC3)cc1NN1CCCCC1,0,-,-,-
COc1ccccc1C(=O)NCC(=O)OC(C)C(=O)NC1CCCCC1C (configuration not stated),0,0,0,0
CN1CCC(N(C)S(=O)(=O)c2ccc(NC(=O)COc3ccc(Br)cc3Cl)cc2)CC1,0,2.1µM,0,4.1µM
O=c1c2c([nH]c3ccccc13)CCCCC2,0,1.7µM,0,1.7µM
O=C(CSc1ccc2c(c1)OCCO2)Nc1cccc(S(=O)(=O)N2CCCCC2)c1,0,?,0,0
Cc1nc2sc(C#N)c(N)c2c2c1CCCC2,0,12µM,0,0
SMILES,AMA1-RON2 inh,Pf growth 96h,SARS PLP yeast,Pf growth 48h
CNc1ncnc2c1ncn2[C@@H]1O[C@H](CO)[C@@H](O)[C@H]1O,0,0,-,?
O=C(NCC(=O)N(c1ccccc1)C(C(=O)NC1CCCC1)c1cccnc1)c1cccs1 (configuration not stated),0,0,0,0
COc1cccc(-c2ncc3ccccc3c2COC(=O)c2ccc(Br)cc2)c1,0,?,0,?
COc1cccc(C2CC(=O)N3CN(c4cccc(Cl)c4C)CSC3=C2C#N)c1OC (configuration not stated),0,0.928µM,0,-
CCOc1cc(Br)c(CC(=O)O)cc1OCC,0,0,0,0
COc1ccc(Cn2c(C3CCCCC3)nc3c(c(=O)c4ccccc4n3C)c2=O)cc1,0,2.3µM,0,3.3µM
O=C(NCCS(=O)(=O)N1CCN(Cc2ccccc2)CC1)c1ccc(F)cc1,0,0,0,0
Oc1cccc(Nc2nc(NCC3CCCO3)c3ccccc3n2)c1 (configuration not stated),0,0,0,0.37µM
COc1ccc(CCNc2ncnc3sc(C)cc23)cc1OC,0,0,0,5.2µM
O=C(Nc1nc2nc(-c3ccccc3)cc(=O)n2[nH]1)c1ccccc1,0,-,0,0
O=C(N/N=C/c1cc(Br)ccc1O)Nc1ccccc1,0,8.3µM,0,?
COCCN(C(=O)COC(=O)/C=C/c1ccc(C)o1)c1c(N)n(Cc2ccccc2)c(=O)[nH]c1=O,0,?,0,0
Cc1ccc(C)c(NC(=O)C(OC(=O)c2ccc(NC(=O)CC#N)cc2)c2ccccc2)c1 (configuration not stated),0,?,-,10µM
CCOC(=O)C1=C(C)NC2=C(C(=O)CCC2)C1c1cn(Cc2ccc(Cl)cc2Cl)nc1-c1ccccc1 (configuration not stated),0,0.74µM,0,0.12µM
Fc1cccc(Nc2c3c(nc4ccccc24)CCC3)c1,0,0,0,?
Cc1cc(C)n2c(SCc3ccc(Cl)cc3Cl)nnc2n1,0,?,0,0
N#C/C(=C\c1ccc(OCC(N)=O)cc1)C(=O)NC1CC1,0,0,0,0
O=S(=O)(c1cccc(F)c1)N1CCN(C(=S)NCc2ccccc2)CC1,0,?,0,3.7µM
c1cncc(-c2nc(NCc3cccs3)c3ccccc3n2)c1,0,13µM,0,?
CN1C(=O)/C(=C/c2cccn2-c2ccc3ccccc3c2)C(=O)NC1=S,?,0,0,0
C#CCOCCOCCOCCNc1nc(N2CCOCC2)nc(N2CCN(C(=O)[C@H]([C@@H](C)CC)n3cc(CCCN=C(N)N)nn3)CC2)n1,0,?,0,0
COc1ccc(OC)c(NC(=O)c2cc(S(=O)(=O)N(C)C)ccc2N2CCCC2)c1,0,?,0,13µM
CCn1c(N2CCN(CC(=O)c3c[nH]c4ccccc34)CC2)nc2c1c(=O)[nH]c(=O)n2C,0,0,0,?
COc1ccccc1N(CN1CCCC1=O)C(=O)c1c(F)cccc1Cl,0,0,0,?
CCN1CCN(CCNC(=O)c2ccc(/C=C3/Sc4ccccc4N(Cc4ccccc4C)C3=O)cc2)CC1,0,0,0,12µM
SMILES,AMA1-RON2 inh,Pf growth 96h,SARS PLP yeast,Pf growth 48h
CCSc1nsc(NC(=O)Nc2cccc(OC)c2)n1,0,?,0,?
O=C(O)c1nnn(-c2cc(C(F)(F)F)cc(C(F)(F)F)c2)c1-c1ccccc1,0,0,0,0
C/C(=N\S(=O)(=O)c1ccc(C)cc1)N1CCCCC1,0,12µM,0,0
Cc1cccc(Nc2nc3c(c(=O)n(C)c(=O)n3C)n2Cc2ccccc2)c1,0,-,0,0
Cn1c(=O)n(CCc2ccccc2)c(=O)c2c1nc1n2CCN1Cc1ccco1,0,5.2µM,0,8.3µM
CCc1cc2cc3c(cc2nc1SCC(=O)OC(C)C)OCO3,0,0,0,0
CC(=O)Nc1cc2c(cc1NC(=O)Cn1nc(-c3ccccc3)ccc1=O)OCCO2,0,0,0,0
C=CCn1c(NCc2cc(Cl)ccc2O)nc2ccccc21,0,?,0,?

# Screening data from PubChem BioAssay.
